According to PubChem BioAssay AID488941 (The Scripps Research Institute Molecular Screening Center, 2010):
The list shows a part of the results. Values without a mark were called inactive.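 Rule for the calls: active = mean activation above a set limit taken from an earlier procaspase-7 screen; inactive = the rest.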

biological target: Caspase-7 (Homo sapiens) (UniProt P55210); test: procaspase-7 activators, counter-screen for procaspase-3 activator project, biochemical, absorbance, triplicate, human (AID 488941); conditions: recombinant procaspase-7, Ac-DEVD-pNA absorbance; at 8.5 µM; stronger effect = higher value; asp23/198/206-to-Ala mutant, cannot self-cleave;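 note: 0% = DMSO wells and 100% = DMSO plus 5 µM procaspase-7 enzyme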
Sequence (P55210 whole entry D23A/D198A/D206A): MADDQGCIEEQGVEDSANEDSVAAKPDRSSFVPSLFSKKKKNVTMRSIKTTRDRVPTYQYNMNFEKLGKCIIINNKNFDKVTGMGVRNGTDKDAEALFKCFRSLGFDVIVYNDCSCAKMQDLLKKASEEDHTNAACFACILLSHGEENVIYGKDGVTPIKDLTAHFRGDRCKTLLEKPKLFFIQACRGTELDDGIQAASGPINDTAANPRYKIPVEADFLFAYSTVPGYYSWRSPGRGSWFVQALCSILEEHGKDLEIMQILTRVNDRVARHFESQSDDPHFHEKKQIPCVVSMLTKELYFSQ

SMILES | activation [%]
COc1ccccc1NS(=O)(=O)c1ccc(C(=O)N2CCN(c3ccccc3O)CC2)cc1 | 0.45
COC(=O)Cc1cc(=O)oc2c(C)c(O)ccc12 | -20.2
CN1CCN(CCCNC(=O)c2ccc(/C=C3\Oc4ccccc4N(Cc4ccc(Cl)cc4)C3=O)cc2)CC1 | -19.9
COc1ccc(-c2sc3ccc(OC)cc3c2C#Cc2ccccn2)cc1 | 6.29
COc1ccc(CCNC(=O)COC(=O)c2ccc[nH]c2=O)cc1 | 3.85
COc1ccc2nc(Nc3nc4ccc(NC(C)=O)cc4s3)sc2c1 | -1.13
COC(=O)c1cnc(Nc2cc(C)ccc2OC)c2ccccc12 | -21.2
Cc1nn(C)cc1CNC(=O)Nc1ccc(Cl)cc1 | 1.34
O=C(CCNS(=O)(=O)c1ccccc1C(F)(F)F)NCc1ccc2c(c1)OCO2 | 1.59
Oc1ccccc1C1=NN(c2ccccc2)C(c2ccccc2)C1 (stereo unspecified) | -21.3
CCOc1ccc2nc(NCCNS(=O)(=O)c3ccccc3)c(C#N)cc2c1 | -21
